{"source": "PubChem BioAssay (NCI)", "note": "Compounds without any hit were thinned out: in the full panel of roughly 79,000, 15% have a hit. Unmarked numbers belong to inactive results. No stated cut-off is given here; in the data, active means growth inhibition above about 70%; inactive means the rest."}
{"assay": "NCI Yeast Anticancer Drug Screen. Data for the rad50 strain (AID 155);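 further: 0% = growth of vehicle-only cultures of the same strain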", "details": "S. cerevisiae rad50 strain growth inhibition; at 50.0 µM; active compounds read high", "summary_of_the_method": "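Inhibition values express reduced yeast growth in compound-treated cultures relative to vehicle-treated controls.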", "units": {"growth inhibition": "%"}}
{"smiles": "Cc1ccc(Cl)cc1N", "growth inhibition": 11.8}
{"smiles": "CC1(C)CC(Nc2ccc(Nc3ccccc3)cc2)CC(C)(C)N1", "growth inhibition": -4.35}
{"smiles": "COC1OC2COc3ccccc3OC2C2C1N2C(N)=S", "note": "(stereo not drawn)", "growth inhibition": 3.4}
{"smiles": "CCN(c1ccccc1C(=O)O)S(=O)(=O)c1ccc(C)cc1", "growth inhibition": 1.9}
{"smiles": "c1ccc(SC(Sc2ccccc2)=C2CCC2)cc1", "growth inhibition": 9.7}
{"smiles": "NC(CSS(=O)(=O)c1ccccc1)C(=O)O", "note": "(stereo not drawn)", "growth inhibition": 4}
{"smiles": "COc1cccc(NC(=O)CC(=O)N2N=C(N(CCC#N)c3ccc(Cl)cc3)CC2c2ccccc2)c1", "note": "(stereo not drawn)", "growth inhibition": 19.1}
{"smiles": "CCOC(=O)C1CN(C2CCCCC2)CCC1=O", "note": "(stereo not drawn)", "growth inhibition": -2.45}
{"smiles": "CCC12OC3(CC)C4C(=O)OC1C1(CC)OC4(CC)C3C(=O)OC21", "growth inhibition": -13.7}
{"smiles": "NC(=O)CCn1ccc2ccccc21", "growth inhibition": 0.5}
{"smiles": "Clc1cccc(CC(Br)Br)c1", "growth inhibition": 14.8}
{"smiles": "CSc1ccc(C2OC(=O)c3ccccc32)c2ccccc12", "note": "(stereo not drawn)", "growth inhibition": 20.4}
{"smiles": "COc1cc(C2C3=C(COC3=O)OC(C)(C)Oc3cc4c(cc32)OCO4)cc(OC)c1O", "note": "(stereo not drawn)", "growth inhibition": 55.7}
{"smiles": "CCCCNC(=O)Nc1cc(C)ccc1C", "growth inhibition": -0.4}
{"smiles": "O=[N+]([O-])c1ccc(O)c(O)c1", "growth inhibition": -23.6}
{"smiles": "CC1(c2ccco2)CCC(=O)CC1=O", "note": "(stereo not drawn)", "growth inhibition": 4.2}
{"smiles": "COc1cc(C(c2cc3c(cc2OC(C)=O)OCO3)C(C(C)=O)C(C)=O)cc(OC)c1OC", "note": "(stereo not drawn)", "growth inhibition": 3.55}
{"smiles": "COc1ccc(CCCNC(=O)c2cc(OC)c(OC)cc2CCO)cc1OC", "growth inhibition": 18.9}
